# Results published in paper PMC7862700, “An all-to-all approach to the identification of sequence-specific readers for epigenetic DNA modifications on cytosine”.
# Columns and labels:
# Assay in all cases: DAPPL (digital affinity profiling via proximity ligation, sequencing); 10 mM Tris-HCl pH 7.5, 50 mM NaCl, 1 mM DTT, 4% glycerol, room temperature, 30 min; GST-TFs on glutathione beads, 16-mer random dsDNA library, 0.1% formaldehyde crosslink after washing; high values mean tight binding
# [1] = molecular target: T1, FEV (Homo sapiens, UniProt Q99581 1-238); conditions: protein: recombinant; tags: N-terminal GST; dsDNA, one strand shown
# T1 sequence: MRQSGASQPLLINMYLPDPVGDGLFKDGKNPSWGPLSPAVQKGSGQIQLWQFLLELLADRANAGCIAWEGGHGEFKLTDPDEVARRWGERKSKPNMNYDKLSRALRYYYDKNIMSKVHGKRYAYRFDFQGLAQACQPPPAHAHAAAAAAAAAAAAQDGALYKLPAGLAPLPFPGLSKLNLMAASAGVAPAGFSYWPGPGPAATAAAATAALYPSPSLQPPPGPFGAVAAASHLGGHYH
# Method in brief: (§1)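 In yeast, human transcription factors were expressed with a GST fusion, then pulled down on glutathione beads and given DNA barcodes. Pooled with a tag-only sample, they were exposed to 200 nmole of a 16-mer random double-stranded DNA library (Tris/NaCl/DTT/glycerol buffer, room temperature, 30 min), washed, crosslinked with 0.1% formaldehyde, proximity-ligated using BsaI/T4 ligase for 1 h at 37 °C, PCR-amplified and read on an Illumina NextSeq500. Each hexamer's frequency of reads for a factor, divided by the matching frequency for the tag-only sample, gives the binding signal.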
# [2] = molecular target: ETV5 (Homo sapiens, UniProt P41161 1-510); conditions: protein: recombinant; tags: N-terminal GST; dsDNA, one strand shown
# Method in brief: as §1
# [3] = molecular target: HSF1 (Homo sapiens, UniProt Q00613 1-529); conditions: protein: recombinant; tags: N-terminal GST; chain copies: 3; dsDNA, one strand shown
# Method in brief: as §1
# [4] = molecular target: T2, SPIC (Homo sapiens, UniProt Q8N5J4 1-248); conditions: protein: recombinant; tags: N-terminal GST; dsDNA, one strand shown
# T2 sequence: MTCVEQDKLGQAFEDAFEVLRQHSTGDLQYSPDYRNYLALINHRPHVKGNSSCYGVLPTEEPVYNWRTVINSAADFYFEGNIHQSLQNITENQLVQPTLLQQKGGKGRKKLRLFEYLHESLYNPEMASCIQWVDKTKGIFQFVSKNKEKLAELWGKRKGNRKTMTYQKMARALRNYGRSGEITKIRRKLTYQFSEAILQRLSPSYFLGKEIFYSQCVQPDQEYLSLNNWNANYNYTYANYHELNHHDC
# Method in brief: as §1
# [5] = molecular target: ELF4 (Homo sapiens, UniProt Q99607 1-663); conditions: protein: recombinant; tags: N-terminal GST; dsDNA, one strand shown
# Method in brief: as §1
# [6] = molecular target: T3, ELK4 (Homo sapiens, UniProt P28324-2 1-405); conditions: protein: recombinant; tags: N-terminal GST; dsDNA, one strand shown
# T3 sequence: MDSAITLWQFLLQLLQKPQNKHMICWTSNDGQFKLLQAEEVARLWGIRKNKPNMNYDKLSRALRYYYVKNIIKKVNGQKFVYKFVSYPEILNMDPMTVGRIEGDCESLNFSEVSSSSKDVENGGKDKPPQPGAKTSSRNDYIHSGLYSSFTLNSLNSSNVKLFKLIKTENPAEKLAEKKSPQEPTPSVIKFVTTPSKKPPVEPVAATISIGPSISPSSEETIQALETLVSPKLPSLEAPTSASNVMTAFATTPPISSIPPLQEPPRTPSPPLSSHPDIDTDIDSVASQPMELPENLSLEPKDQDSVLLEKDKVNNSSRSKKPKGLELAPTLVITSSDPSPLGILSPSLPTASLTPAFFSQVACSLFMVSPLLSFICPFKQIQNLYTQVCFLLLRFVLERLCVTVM
# Method in brief: as §1
# [7] = molecular target: T4, ETV2 (Homo sapiens, UniProt O00321 1-342); conditions: protein: recombinant; tags: N-terminal GST; dsDNA, one strand shown
# T4 sequence: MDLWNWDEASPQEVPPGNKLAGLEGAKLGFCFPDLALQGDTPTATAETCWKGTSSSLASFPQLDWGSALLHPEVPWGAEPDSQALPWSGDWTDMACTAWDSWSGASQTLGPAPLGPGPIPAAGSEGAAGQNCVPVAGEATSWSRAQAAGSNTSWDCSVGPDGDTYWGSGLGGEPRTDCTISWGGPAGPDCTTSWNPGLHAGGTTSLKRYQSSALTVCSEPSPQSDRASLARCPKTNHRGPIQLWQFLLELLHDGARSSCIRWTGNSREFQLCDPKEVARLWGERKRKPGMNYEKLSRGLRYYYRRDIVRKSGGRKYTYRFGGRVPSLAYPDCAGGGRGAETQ
# Method in brief: as §1
# [8] = molecular target: T5, ELF3 (Homo sapiens, UniProt P78545 1-371); conditions: protein: recombinant; tags: N-terminal GST; dsDNA, one strand shown
# T5 sequence: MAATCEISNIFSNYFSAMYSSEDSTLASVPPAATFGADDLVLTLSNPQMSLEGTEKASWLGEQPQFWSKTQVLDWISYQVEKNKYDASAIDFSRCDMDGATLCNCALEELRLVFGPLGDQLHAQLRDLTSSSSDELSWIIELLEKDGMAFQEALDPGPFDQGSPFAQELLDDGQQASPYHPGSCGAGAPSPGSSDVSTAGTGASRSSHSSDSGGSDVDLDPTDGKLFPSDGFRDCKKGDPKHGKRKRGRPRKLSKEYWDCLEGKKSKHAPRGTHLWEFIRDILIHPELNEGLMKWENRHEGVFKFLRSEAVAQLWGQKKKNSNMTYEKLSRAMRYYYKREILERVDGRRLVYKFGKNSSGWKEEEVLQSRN
# Method in brief: as §1
# [9] = molecular target: ETV1 (Homo sapiens, UniProt P50549 1-477); conditions: protein: recombinant; tags: N-terminal GST; dsDNA, one strand shown
# Method in brief: as §1
# [10] = molecular target: T6, ERF (Homo sapiens, UniProt P50548 1-548); conditions: protein: recombinant; tags: N-terminal GST; dsDNA, one strand shown
# T6 sequence: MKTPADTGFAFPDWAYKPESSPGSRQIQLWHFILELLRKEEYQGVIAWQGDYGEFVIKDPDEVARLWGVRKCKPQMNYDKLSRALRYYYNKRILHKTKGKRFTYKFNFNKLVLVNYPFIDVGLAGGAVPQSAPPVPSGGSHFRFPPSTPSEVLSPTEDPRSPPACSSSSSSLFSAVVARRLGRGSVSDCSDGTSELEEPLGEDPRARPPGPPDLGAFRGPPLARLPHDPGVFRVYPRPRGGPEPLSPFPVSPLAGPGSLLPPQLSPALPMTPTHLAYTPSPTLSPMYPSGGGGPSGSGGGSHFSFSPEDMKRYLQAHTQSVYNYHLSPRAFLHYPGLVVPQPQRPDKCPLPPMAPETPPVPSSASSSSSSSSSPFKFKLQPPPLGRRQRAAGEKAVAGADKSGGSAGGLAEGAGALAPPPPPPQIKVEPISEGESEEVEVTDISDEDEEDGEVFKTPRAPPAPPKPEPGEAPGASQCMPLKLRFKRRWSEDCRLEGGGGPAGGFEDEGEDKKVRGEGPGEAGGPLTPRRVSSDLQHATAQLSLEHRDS
# Method in brief: as §1
# [11] = molecular target: T7, ETV3L (Homo sapiens, UniProt Q6ZN32 1-361); conditions: protein: recombinant; tags: N-terminal GST; dsDNA, one strand shown
# T7 sequence: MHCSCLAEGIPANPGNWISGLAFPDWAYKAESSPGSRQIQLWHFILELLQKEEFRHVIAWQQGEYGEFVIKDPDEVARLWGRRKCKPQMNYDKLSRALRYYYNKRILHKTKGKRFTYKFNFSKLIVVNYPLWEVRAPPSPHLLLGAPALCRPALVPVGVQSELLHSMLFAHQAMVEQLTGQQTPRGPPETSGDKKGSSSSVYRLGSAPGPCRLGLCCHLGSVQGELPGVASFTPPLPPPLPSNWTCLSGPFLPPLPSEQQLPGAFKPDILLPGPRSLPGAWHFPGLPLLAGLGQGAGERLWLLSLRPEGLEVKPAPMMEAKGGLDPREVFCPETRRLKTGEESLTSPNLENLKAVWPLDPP
# Method in brief: as §1
# [12] = molecular target: T8, ETS2 (Homo sapiens, UniProt P15036 1-469); conditions: protein: recombinant; tags: N-terminal GST; dsDNA, one strand shown
# T8 sequence: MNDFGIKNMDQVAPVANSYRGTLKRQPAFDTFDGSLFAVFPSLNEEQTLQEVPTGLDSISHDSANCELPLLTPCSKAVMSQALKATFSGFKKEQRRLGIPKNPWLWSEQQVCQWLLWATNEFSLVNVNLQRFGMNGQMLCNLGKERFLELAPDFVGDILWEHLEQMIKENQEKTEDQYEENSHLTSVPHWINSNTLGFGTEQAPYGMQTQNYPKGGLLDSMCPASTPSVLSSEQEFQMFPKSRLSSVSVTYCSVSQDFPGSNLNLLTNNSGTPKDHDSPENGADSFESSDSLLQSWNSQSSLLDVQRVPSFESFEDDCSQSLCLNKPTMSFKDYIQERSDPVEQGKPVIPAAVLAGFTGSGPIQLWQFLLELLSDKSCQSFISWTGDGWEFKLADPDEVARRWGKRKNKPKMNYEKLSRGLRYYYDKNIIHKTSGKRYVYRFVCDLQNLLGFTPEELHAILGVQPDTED
# Method in brief: as §1
# [13] = molecular target: T9, SPDEF (Homo sapiens, UniProt O95238 1-335); conditions: protein: recombinant; tags: N-terminal GST; dsDNA, one strand shown
# T9 sequence: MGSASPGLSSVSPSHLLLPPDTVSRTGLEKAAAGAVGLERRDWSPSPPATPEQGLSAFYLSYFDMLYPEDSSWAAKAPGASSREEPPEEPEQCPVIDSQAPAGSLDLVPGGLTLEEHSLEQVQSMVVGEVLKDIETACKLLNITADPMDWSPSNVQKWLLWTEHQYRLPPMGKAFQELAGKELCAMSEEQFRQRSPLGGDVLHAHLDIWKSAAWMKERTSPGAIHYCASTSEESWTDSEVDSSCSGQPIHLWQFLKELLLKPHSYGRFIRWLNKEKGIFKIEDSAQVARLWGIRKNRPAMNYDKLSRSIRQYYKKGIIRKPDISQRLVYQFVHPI
# Method in brief: as §1
# [14] = molecular target: T10, ETV7 (Homo sapiens, UniProt Q9Y603 1-341); conditions: protein: recombinant; tags: N-terminal GST; dsDNA, one strand shown
# T10 sequence: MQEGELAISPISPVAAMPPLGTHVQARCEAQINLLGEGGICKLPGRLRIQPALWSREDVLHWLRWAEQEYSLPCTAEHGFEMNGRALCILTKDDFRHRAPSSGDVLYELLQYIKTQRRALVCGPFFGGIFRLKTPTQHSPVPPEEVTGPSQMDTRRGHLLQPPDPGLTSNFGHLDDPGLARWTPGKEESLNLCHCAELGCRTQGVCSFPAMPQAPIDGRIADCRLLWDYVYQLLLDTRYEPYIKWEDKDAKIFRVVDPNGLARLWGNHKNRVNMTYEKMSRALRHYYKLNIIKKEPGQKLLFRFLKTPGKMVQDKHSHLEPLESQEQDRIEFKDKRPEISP
# Method in brief: as §1
# [15] = molecular target: T11, ELF5 (Homo sapiens, UniProt Q9UKW6-2 1-255); conditions: protein: recombinant; tags: N-terminal GST; dsDNA, one strand shown
# T11 sequence: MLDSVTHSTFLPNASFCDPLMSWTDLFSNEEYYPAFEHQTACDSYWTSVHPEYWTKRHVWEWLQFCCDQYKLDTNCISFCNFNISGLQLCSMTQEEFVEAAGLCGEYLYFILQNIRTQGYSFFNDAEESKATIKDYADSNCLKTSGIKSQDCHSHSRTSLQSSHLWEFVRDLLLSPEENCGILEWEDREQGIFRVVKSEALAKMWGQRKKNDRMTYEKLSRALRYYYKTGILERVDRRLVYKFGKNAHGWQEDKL
# Method in brief: as §1
# [16] = molecular target: T12, ETV3 (Homo sapiens, UniProt P41162-2 1-143); conditions: protein: recombinant; tags: N-terminal GST; dsDNA, one strand shown
# T12 sequence: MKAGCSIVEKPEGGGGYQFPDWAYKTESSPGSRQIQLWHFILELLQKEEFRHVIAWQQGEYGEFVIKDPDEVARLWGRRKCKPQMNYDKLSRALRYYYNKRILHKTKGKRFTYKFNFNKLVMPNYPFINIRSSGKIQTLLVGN
# Method in brief: as §1
# [17] = molecular target: ETV6 (Homo sapiens, UniProt P41212 1-452); conditions: protein: recombinant; tags: N-terminal GST; dsDNA, one strand shown
# Method in brief: as §1
# Sequence of ETV6 (P41212 whole entry): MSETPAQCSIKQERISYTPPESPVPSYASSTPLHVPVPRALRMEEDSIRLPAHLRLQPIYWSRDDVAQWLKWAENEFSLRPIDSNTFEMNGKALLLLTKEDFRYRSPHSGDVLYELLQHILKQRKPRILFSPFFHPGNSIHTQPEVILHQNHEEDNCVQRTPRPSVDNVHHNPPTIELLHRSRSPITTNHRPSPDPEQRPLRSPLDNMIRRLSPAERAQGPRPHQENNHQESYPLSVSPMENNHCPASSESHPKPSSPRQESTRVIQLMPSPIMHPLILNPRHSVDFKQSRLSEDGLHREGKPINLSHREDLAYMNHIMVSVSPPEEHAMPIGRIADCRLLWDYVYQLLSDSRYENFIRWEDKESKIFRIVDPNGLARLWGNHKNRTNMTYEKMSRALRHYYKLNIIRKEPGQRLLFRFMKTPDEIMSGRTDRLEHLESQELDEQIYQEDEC
# Sequence of HSF1 (Q00613 whole entry): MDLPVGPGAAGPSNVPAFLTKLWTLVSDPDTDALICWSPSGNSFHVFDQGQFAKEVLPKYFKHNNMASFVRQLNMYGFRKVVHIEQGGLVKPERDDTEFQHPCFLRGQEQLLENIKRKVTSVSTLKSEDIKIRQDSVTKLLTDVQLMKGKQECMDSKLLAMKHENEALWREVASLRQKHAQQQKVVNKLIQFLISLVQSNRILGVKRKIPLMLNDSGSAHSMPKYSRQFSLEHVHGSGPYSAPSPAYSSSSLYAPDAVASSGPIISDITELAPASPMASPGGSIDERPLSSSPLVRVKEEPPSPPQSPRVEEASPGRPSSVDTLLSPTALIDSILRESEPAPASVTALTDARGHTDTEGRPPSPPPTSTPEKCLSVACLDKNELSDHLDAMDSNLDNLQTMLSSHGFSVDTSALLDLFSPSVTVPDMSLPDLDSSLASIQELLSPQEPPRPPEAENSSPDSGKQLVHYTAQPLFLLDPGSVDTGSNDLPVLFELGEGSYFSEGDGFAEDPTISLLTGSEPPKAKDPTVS
# Sequence of ETV1 (P50549 whole entry): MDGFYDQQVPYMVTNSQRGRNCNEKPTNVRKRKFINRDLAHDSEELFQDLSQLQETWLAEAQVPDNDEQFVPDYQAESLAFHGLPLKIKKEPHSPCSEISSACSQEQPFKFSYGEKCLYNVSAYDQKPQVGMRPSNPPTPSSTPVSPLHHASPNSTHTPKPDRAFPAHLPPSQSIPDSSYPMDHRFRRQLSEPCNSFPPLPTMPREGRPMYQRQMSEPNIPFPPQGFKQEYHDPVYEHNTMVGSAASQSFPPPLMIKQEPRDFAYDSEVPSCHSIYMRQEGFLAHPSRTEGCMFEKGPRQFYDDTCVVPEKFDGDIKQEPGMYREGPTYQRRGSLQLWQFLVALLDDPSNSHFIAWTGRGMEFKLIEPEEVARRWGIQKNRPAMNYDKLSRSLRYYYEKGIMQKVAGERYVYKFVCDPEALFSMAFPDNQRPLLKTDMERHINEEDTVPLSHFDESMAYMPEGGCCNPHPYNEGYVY
# Sequence of ELF4 (Q99607 whole entry): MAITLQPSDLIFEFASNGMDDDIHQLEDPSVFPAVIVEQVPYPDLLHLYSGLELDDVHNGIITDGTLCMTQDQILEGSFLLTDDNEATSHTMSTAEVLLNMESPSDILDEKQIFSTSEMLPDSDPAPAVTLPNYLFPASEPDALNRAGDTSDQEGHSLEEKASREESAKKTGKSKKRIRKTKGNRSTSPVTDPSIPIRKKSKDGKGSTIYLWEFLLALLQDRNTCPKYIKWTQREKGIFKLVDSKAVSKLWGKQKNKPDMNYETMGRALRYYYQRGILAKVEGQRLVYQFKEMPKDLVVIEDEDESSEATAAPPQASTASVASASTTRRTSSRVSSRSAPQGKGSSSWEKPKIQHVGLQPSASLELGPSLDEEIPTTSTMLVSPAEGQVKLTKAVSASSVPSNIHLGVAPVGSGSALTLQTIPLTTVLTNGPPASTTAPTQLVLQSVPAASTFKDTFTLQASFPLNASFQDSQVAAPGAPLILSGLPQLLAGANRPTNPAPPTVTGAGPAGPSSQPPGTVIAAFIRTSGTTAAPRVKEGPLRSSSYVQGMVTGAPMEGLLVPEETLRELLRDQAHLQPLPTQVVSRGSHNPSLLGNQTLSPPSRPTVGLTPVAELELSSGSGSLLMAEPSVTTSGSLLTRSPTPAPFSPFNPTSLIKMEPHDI
# Sequence of ETV5 (P41161 whole entry): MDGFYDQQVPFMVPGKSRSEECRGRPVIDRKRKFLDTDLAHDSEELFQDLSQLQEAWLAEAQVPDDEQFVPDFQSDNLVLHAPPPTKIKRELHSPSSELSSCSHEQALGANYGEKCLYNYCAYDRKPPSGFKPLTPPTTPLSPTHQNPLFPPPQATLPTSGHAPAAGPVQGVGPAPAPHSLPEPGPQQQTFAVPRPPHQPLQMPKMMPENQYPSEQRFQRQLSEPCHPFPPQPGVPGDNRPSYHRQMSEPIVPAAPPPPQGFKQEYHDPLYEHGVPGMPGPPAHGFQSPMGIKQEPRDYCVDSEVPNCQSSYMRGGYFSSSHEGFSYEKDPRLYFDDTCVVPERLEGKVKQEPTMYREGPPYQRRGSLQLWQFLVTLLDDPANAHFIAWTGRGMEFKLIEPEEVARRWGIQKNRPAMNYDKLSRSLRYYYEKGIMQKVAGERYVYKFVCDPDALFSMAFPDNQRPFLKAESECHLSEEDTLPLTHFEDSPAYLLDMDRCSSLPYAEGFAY
sequence,measurement,setting,value
TCCGTC,binding signal,[1],"1.38 fold enrichment (6-mer frequency, TF over GST control)"
same,binding signal,[2],"1.31 fold enrichment (6-mer frequency, TF over GST control)"
same,binding signal,[3],"1.04 fold enrichment (6-mer frequency, TF over GST control)"
same,binding signal,[4],"1.38 fold enrichment (6-mer frequency, TF over GST control)"
same,binding signal,[5],"1.42 fold enrichment (6-mer frequency, TF over GST control)"
same,binding signal,[6],"1.3 fold enrichment (6-mer frequency, TF over GST control)"
same,binding signal,[7],"1.35 fold enrichment (6-mer frequency, TF over GST control)"
same,binding signal,[8],"1.27 fold enrichment (6-mer frequency, TF over GST control)"
same,binding signal,[9],"1.42 fold enrichment (6-mer frequency, TF over GST control)"
same,binding signal,[10],"1.16 fold enrichment (6-mer frequency, TF over GST control)"
same,binding signal,[11],"1.46 fold enrichment (6-mer frequency, TF over GST control)"
same,binding signal,[12],"1.3 fold enrichment (6-mer frequency, TF over GST control)"
same,binding signal,[13],"1.6 fold enrichment (6-mer frequency, TF over GST control)"
same,binding signal,[14],"1.14 fold enrichment (6-mer frequency, TF over GST control)"
same,binding signal,[15],"1.57 fold enrichment (6-mer frequency, TF over GST control)"
same,binding signal,[16],"1.55 fold enrichment (6-mer frequency, TF over GST control)"
same,binding signal,[17],"1.37 fold enrichment (6-mer frequency, TF over GST control)"
